# RORgamma inh: ROR gamma (mouse) transcription inhibition; Drosophila S2 Gal4-RORgamma UAS-luciferase reporter, 20 h; Potency, µM (series often up to 53.6 µM), for inactives: at the top dose activity change, negative = inhibition, usual class: inhibitors; hit rate 5.4% among 310,000; AID 2551; note: nearly all actives have a fitted effect of over 60% in size
#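 Compounds are pin-transferred onto Drosophila Schneider cells expressing a copper-inducible Gal4–ROR gamma transactivation domain fusion. After 1 hr, copper sulfate is added to 700 uM final; luciferase is read 20 hr later.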
# Sfp PPTase inh: blocks B. subtilis Sfp PPTase activity. Q9F4F7. Biochemical Sfp PPTase activity, qHTS. Potency, µM, inactives show largest response in the series, negative = inhibition, actives largely listed as inhibitors. hit rate 3.5% among 310,000;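 note: the enzyme is Sfp with the accession as filed and its product quenches rhodamine fluorescence; 0% = enzyme reaction without inhibitor and -100% = no enzyme wells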
#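 Fluorescence-quenching assay: 15 nM Sfp-PPTase preincubated 15 min at room temperature with compound, then 5 uM rhodamine-CoA and 12.5 uM BHQ-2-labelled YbbR peptide added. Fluorescence (ex 525/em 598 nm) read at start and after 30 min; difference gives rate.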
# ALDH1A1 inh: blocks purified human ALDH1A1 activity | P00352 | Purified ALDH1A1, NADH fluorescence, propionaldehyde substrate | Potency, µM (titrated, usually from 75.3 µM), for inactives: top-dose activity, negative = inhibition, most hits filed as inhibitors | hit rate 7.3% among 220,000; active = well fitted inhibition curve with a large enough effect, not every such curve was filed as active; inconclusive = small, poorly fitted or top-dose-only effect, or another doubt; inactive = no such curve, though single readings can be large or run the other way;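 note: plate controls were no enzyme wells and a reference inhibitor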
# Target sequence (P00352 whole entry, looked up): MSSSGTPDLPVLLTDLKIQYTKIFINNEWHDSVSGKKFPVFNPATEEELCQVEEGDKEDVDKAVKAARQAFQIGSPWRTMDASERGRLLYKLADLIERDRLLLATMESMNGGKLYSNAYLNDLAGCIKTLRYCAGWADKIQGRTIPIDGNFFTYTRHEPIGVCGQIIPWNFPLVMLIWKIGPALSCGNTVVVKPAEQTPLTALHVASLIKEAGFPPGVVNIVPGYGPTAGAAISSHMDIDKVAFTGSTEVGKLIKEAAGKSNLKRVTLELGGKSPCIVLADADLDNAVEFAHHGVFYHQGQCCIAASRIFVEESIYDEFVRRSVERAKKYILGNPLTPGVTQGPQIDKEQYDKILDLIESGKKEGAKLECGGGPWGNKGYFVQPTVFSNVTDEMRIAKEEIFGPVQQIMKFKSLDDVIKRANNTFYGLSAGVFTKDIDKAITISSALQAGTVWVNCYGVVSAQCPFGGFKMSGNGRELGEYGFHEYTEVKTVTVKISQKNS
# PLK1 PBD inh: PLK1 (human) polo-box domain binding inhibition; P53350; Plk1 PBD binding of FITC phosphopeptide, fluorescence polarization; Potency, µM, without a hit: max response, negative = inhibition, usual class: inhibitors; hit rate 2.8% among 360,000; note: series mostly up to about 57 µM; nearly all actives have a fitted effect of over 65% in size
# Gal4-VP16 FLuc: Gal4-VP16 reporter inhibition counter-screen. Drosophila S2 Gal4-VP16 UAS-luciferase, luminescence, 20 h. Potency, µM (top dose mostly 53.6 µM), without a hit: top-dose activity, negative = inhibition, actives largely listed as inhibitors. hit rate 3.5% among 310,000;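 note: Gal4-VP16 expression switched on by copper sulfate through the metallothionein promoter; nearly all actives have a fitted effect of over 50% in size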
# Numbers without * were called inactive; ? = inconclusive; / = no result shown; [ ] = remark or other dose. A selection: hits, their analogues and other compounds. The true share with any hit is near 12%. Unless noted, calls come from the whole dose curve; as a rule, active = well fitted curve in the direction sought with a large enough effect; inconclusive = small, poorly fitted or top-dose-only effect, or another doubt; inactive = no such curve, though single readings can be large; an effect the other way counts as inactive or inconclusive. Unless noted, % is set by controls: 0 for no effect and ±100 for the full control effect; potency is the fitted concentration of half-maximal effect.
SMILES,RORgamma inh,Sfp PPTase inh,ALDH1A1 inh,PLK1 PBD inh,Gal4-VP16 FLuc
CS(=O)(=O)c1ccc(-c2cn3cc(C(=O)O)ccc3n2)cc1,7.9µM*,18%,?,-5%,10µM*
O=[N+]([O-])c1ccc2nc(-c3ccccc3)cc(-c3ccccc3)c2c1,14%,10%,11%,2%,-3%
COC(=O)c1cc2ccccc2oc1=O,-15%,8%,?,0%,6%
Cc1ccc(-n2nnnc2-c2cccc(C)c2)cc1,9%,-2%,-14%,-2%,-3%
CCn1nnnc1-c1ccc(OC)c(S(=O)(=O)Nc2ccc(C)c(C)c2)c1,0%,8%,7.1µM*,4%,?
CC(C)NC(=S)Nc1ccc(Oc2ccccc2)cc1,?,7%,?,0%,-17%
COc1ccc2[nH]cc(CCNc3ncnc4ccc(-c5ccccc5C#N)cc34)c2c1,?,15%,3%,/,-2%
COc1ccc(OC)c(-n2c(CNC3CCN(Cc4ccccc4)CC3)nc3ccccc3c2=O)c1,-13%,15%,4%,-6%,-3%
COC(=O)C1=C(C)NC(=O)NC1c1ccc(OC)c(OC)c1 (stereo not drawn),/,/,/,-11%,/
O=C(CSc1nnnn1C1CCCCC1)Nc1nc2c(s1)CCCC2,-37%,-20%,7.9µM*,-8%,8%
Cc1ccccc1/C=c1\s/c(=C\C(=O)C(C)(C)C)[nH]c1=O,?,-8%,-18%,-13%,0.89µM*
COCCN(C(=S)Nc1ccc(C(C)C)cc1)C(C)c1cccs1 (stereo not drawn),3.5µM*,18%,0%,0%,?
Cc1sc(N)c(C(=O)c2cccc(C(F)(F)F)c2)c1C,?,79µM*,?,/,17%
CCOC(=O)c1c(C)n(C)c2ccc(OCC(O)CN3C(=O)c4ccccc4S3(=O)=O)cc12 (stereo not drawn),-28%,8%,2.5µM*,-13%,-8%[0.365 µM]
O=C(NC1CCCC1)C(C1CC1)n1c(-c2ccccn2)nc2ccccc21 (stereo not drawn),/,/,/,3%,/
Cc1cc2nc3c(=O)[nH]c(=O)[nH]c3nc2c([N+](=O)[O-])c1N,16%,?,-11%,13µM*,0%
CCN(CC)S(=O)(=O)c1cccc(-c2n[nH]c(=S)n2/N=C/c2ccc(OC)cc2)c1,?,79µM*,?,-29%,-10%
CCCC(=O)Nc1nc(C)c(-c2csc(Nc3ccccc3OC)n2)s1,30%,-27%,?,-20%,-9%
Cc1c(O)ccc(/C=N/Nc2ncccc2[N+](=O)[O-])c1O,10µM*,17%,/,-7%,?
Cc1oc(-c2cc3c(cc2Cl)OCO3)nc1CN1CCCC(C(=O)N2CCOCC2)C1 (stereo not drawn),-12%,-27%,1µM*,-11%,-9%
COC(=O)CN1C(=O)C2(C(C#N)=C(N)Oc3n[nH]c(-c4cccs4)c32)c2ccccc21 (stereo not drawn),18%,-6%,2.2µM*,-5%,15%
O=C(O)Cc1ccc(C(=O)c2cccs2)s1,-7%,8%,10µM*,-11%,-6%
Nc1nc(CSc2nnnn2-c2ccccc2)nc(N2CCCc3ccccc32)n1,-3%,-16%,2.8µM*,3%,-9%
CC(C)CC(=O)NNC(=S)NCc1ccco1,?,20%,-2%,-7%,-6%
Cc1ccc(S(=O)(=O)c2ccc([N+](=O)[O-])cn2)cc1,3.2µM*,?,/,?,3.5µM*
SMILES,RORgamma inh,Sfp PPTase inh,ALDH1A1 inh,PLK1 PBD inh,Gal4-VP16 FLuc
CN1CCN(c2ccccc2NC(=O)c2ccc(Br)o2)CC1,?,5%,-1%,-1%,-2%
O=C(O)C[CH2][Ge](=[O])[O][Ge](=[O])[CH2]CC(=O)O,2%[10 µM],18%,/,/,2%
COc1ccc(NS(=O)(=O)c2ccc(N3CCCC3)c(NC(=S)Nc3cccc(S(=O)(=O)N(C)C)c3)c2)cc1,?,4µM*,3.2µM*,/,-16%
O=C(NCC1CCCO1)c1ccc2c(c1)N(Cc1ccc(Cl)cc1)CCS2 (stereo not drawn),/,/,/,-4%,/
Cc1nc(N2CCN(C(=O)c3ccco3)CC2)nc2c1C(=O)CCC2,?,-15%,/,2%,?
O=C(CCN1Cc2ccccc2C1)c1ccc2c(c1)OCCO2,13µM*,?,1.3µM*,24µM*,16µM*
O=c1[nH]nc(-c2ccccc2)c2ccccc12,17%,18%,/,2%,-4%
COc1ccc(C(=O)Nc2ccc(C3=NNC(=O)CC3C)cc2NC(=O)c2ccc(OC)cc2)cc1 (stereo not drawn),36%,4%,2µM*,1%,?
CCOC(=O)N/N=C1/C[C@@H](O)[C@@H](O)[C@@H]2[C@@H]3C(=O)N(C4CCCCC4)C(=O)[C@H]3CC[C@@H]12,5%[10 µM],2%,12%[13.5 µM],/,-8%[10 µM]
CCCS/C(N)=N/N=C/c1cc(C)ccc1O,0.89µM*,18%,1%,0%,2µM*
CCn1c(SCC(=O)NCc2ccccc2)nc2c(c1=O)SC(C)C2 (stereo not drawn),37%,18%,-4%,-1%,-1%
O=C(c1ccc2nc(Cc3ccccc3F)oc2c1)N1CCCC1,1%,11%,/,-1%,3%
COc1cc2oc(=O)c(Br)c(C)c2c(OC)c1OC,-21%,6%,13µM*,-1%,-1%
CC(=O)Nc1ccc(C(=S)NCc2ccco2)cc1,55%,-6%,?,-6%,18%
COc1ccccc1/C=N/NC(=O)C(=O)Nc1ccccc1OC(F)(F)C(F)F,-5%,-6%,19%,3%,1%
CC(=O)Nc1ccc(SCCN2CC[C@@H](C)CCC2=O)cc1,/,/,/,27µM*,/
CC1=NN(Cc2ccccc2)C(=O)C1C(c1ccc(Cl)cc1)C(C#N)C#N (stereo not drawn),31%,-25%,25µM*,7.5µM*,-1%
CCc1ccc(/C=C2\SC(=S)N(CCCC(=O)NC3=NCCS3)C2=O)cc1,/,/,/,-11%,/
S=C(Nc1cccc2ccccc12)Nc1cccc2ccccc12,/,/,/,-24%,/
COc1ccc(C)cc1NC(=O)CSc1ccc(-c2ccco2)nn1,?,18µM*,/,?,-10%
COc1ccc(-n2c(CN3CCC(C)CC3)nc3ccc([N+](=O)[O-])cc3c2=O)c(OC)c1,13%,25µM*,?,-13%,12%
CC(=O)Nc1cccc(-c2ccnc3c2CC(C(=O)NCc2ccc(N(C)C)cc2)O3)c1 (stereo not drawn),/,/,/,-6%,/
COC(=O)C/C=C\[C@@H](C)[C@@H](/C=N\OC[C@@H](O)COCc1ccco1)NS(=O)(=O)c1ccc(C)cc1,-6%[10 µM],-5%,-6%[13.5 µM],/,-8%[10 µM]
CCCCOC(=O)Sc1nc2ccccc2o1,?,40µM*,?,?,2%
O=C1O[C@@H](c2ccccc2)C[C@@H](O)C(=O)CCc2ccccc21,/,/,/,-6%,/
CCCCOCCCNC(=O)C[C@@H]1C[C@@]2(C(=O)OC)CC(C)(C)CC=C2N(Cc2ccccc2)C1=O,/,/,/,-3%,/
CC(=O)N1CCCc2cc(S(=O)(=O)NC(C(=O)NC3CCCCC3)C(C)C)ccc21 (stereo not drawn),2%,-2%,7.1µM*,-13%,-8%
